Each structure is given as a SMILES string. Inconclusive results are not listed. Calls of active or inactive are those of the source. Calls come from the whole dose curve; as a rule, active = well fitted inhibition curve with a large enough effect; inconclusive = small, poorly fitted or top-dose-only effect; inactive = flat fitted curve, though single readings scatter. Where a SMILES comes first, the peptide text is derived from it.
% is set by controls: 0 for no effect and ±100 for the full control effect.

The experiment can be described thus: P-glycoprotein substrates identified in KB-8-5-11 adenocarcinoma cell line, qHTS therapeutic library screen (AID 1346987). Note: nearly all actives have a fitted effect of over 65% in size. Conditions: KB-8-5-11 (P-gp overexpressing) viability, CellTiter-Glo, 72 h; series mostly up to 44.5 µM; activity change, negative = cytotoxicity: at the top concentration. A digest of the protocol: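 KB-8-5-11: colchicine-selected sub-line of KB-3-1 over-expressing P-gp; assay medium lacked colchicine. 72 h drug exposure at 37 degree C, CellTiter-Glo.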
For orientation: In qHTS, concentration-response curves come from the screen itself.
With `Fc1cccc(CN(C2=NCCN2)c2c(Cl)cccc2Cl)c1`, the “activity change, negative = cytotoxicity” value is 1.01% (inactive).

On to `C=C(C)[C@@]1(O)C[C@@]2(C)C(=CC1=O)CC[C@@H](O)[C@@H]2C`, for which the “activity change, negative = cytotoxicity” value was 5.24% (inactive).

On to `C[C@]12CCC[C@](C)(C(=O)O)C1CCC13CC(CO)C(CCC12)C3` (some centres not stated), for which the outcome was inactive.

On to `C=C1CC/C=C(/C(=O)O)CCC2C1CC2(C)C` (configuration not stated), for which the outcome was inactive.

Take `COc1ccc(/C=C/C(=O)O[C@@H]2[C@@H](O)[C@@H](O)[C@H](O[C@H]3[C@@H]4C=CO[C@@H](O[C@@H]5O[C@H](CO)[C@@H](O)[C@H](O)[C@H]5O)[C@@H]4[C@@]4(CO)O[C@@H]34)O[C@H]2C)cc1`: the “outcome” value is “inactive [at 17.3 µM]”.

Turning to `CC1CC(O)/C=C/C(O)/C=C\C(=O)O1` (configuration not stated), the “activity change, negative = cytotoxicity” value was 5.67% [at 93.4 µM] (inactive).

In the case of `C=C[C@H]1[C@H](O[C@@H]2O[C@H](CO)[C@@H](O)[C@H](OC(=O)/C=C/c3ccc(O)c(OC)c3)[C@H]2O)OC=C2C(=O)OCC[C@]21O`, the “activity change, negative = cytotoxicity” value was 4.57% [at 17.3 µM] (inactive).

Regarding `CC(C)[C@](O)(c1ccc2cc(OC(F)F)c(OC(F)F)cc2c1)c1cn[nH]n1`, the “activity change, negative = cytotoxicity” value was -10.2% (inactive).

As to `CC(=O)/C=C/C1(O)C(C)=CC(=O)CC1(C)C` (configuration not stated), the compound was classed as inactive.

As for `C/C=C(\C)C1C(C)=CC2CCC(OS(=O)(=O)O)C(C)C2C1/C=C/C=C/C(=O)O` (configuration not stated), the “activity change, negative = cytotoxicity” value is 6.83% [at 17.3 µM] (inactive).

For the compound `C=C1C(OC(C)=O)[C@@]23CCC4[C@](C)(C(=O)O)CCC[C@@]4(C)[C@]2(O)CC[C@H]1C3` (some centres not stated), the “activity change, negative = cytotoxicity” value is -2.24% (inactive).

Turning to `C=C1CC/C=C(/CO)C(=O)C[C@@H]2[C@@H]1C[C@@]2(C)COC(C)=O`, the “activity change, negative = cytotoxicity” value was 9.93% (inactive).

`COCC1OC(n2cnc3c(=O)[nH]cnc32)C(O)C1O` (configuration not stated): the call was inactive.

For the compound `COc1ccc(-n2c(=O)[nH]c3cc(C(=O)NCc4ccc(Cl)cc4)sc3c2=O)nc1OC`, the “activity change, negative = cytotoxicity” value is 5.9% (inactive).

As to `CC(=O)NC(Cc1ccccc1)C(=O)NC(C(=O)O)C(C)C` (stereo not drawn) (Ac-Phe-Val-OH; configuration not given here), the “activity change, negative = cytotoxicity” value was 3.63% (inactive).

`CCC(C)/C=C(C)/C=C/C1=CC2=C(Cl)C(=O)C(C)(OC(C)=O)C(=O)C2=CN1C(CC(=O)O)C(=O)O` (configuration not stated): the “activity change, negative = cytotoxicity” value was 2.01% [at 17.3 µM] (inactive).

As to `C[C@@H]1C(=O)O[C@H](C)[C@H]1C[C@@H](O)[C@](C)(O)[C@H]1CC[C@@]2(O)C3=CC(=O)[C@@H]4C[C@@H](O)[C@@H](O)C[C@]4(C)C3CC[C@]12C` (some centres not stated), the “activity change, negative = cytotoxicity” value was -0.429% [at 17.3 µM] (inactive).

Take `COc1cc2c(c(OC)c1O)C(c1ccc(O)cc1)C1C(=O)OC3C(COC(=O)C1=C2)OC(CO)(OC1OC(COC(=O)/C=C/c2ccc(OC4OC(C)C(O)C(O)C4O)cc2)C(O)C(O)C1O)C3O` (configuration not stated): the activity change, negative = cytotoxicity is 2.8% [at 9.29 µM] (inactive).

As for `CC(=O)O[C@@H]1C(=O)C(C)=C(CCC(C)CC(=O)O)[C@@]2(C)CCCC(C)(C)C12` (some centres not stated), the “activity change, negative = cytotoxicity” value was 2.39% (inactive).

Consider `O=C(O)c1ccnc2cc(C(OCC3CCC(F)(F)CC3)c3ccccc3Cl)[nH]c12` (configuration not stated), for which the “activity change, negative = cytotoxicity” value was 8.48% (inactive).

Turning to `CC(=O)OCC1=CCC2C(C)(C)CCCC2(C)C12CCC(C)(CC(=O)O)O2` (configuration not stated), the “activity change, negative = cytotoxicity” value was -3.85% (inactive).

Consider `Cn1c2ccc(NC(=O)c3ccccc3)cc2c(=O)n2nc(C(=O)O)cc12`, for which the “outcome” value is “inactive [at 17.3 µM]”.

In the case of `CC(O)CCc1ccc(O[C@@H]2O[C@H](CO)[C@@H](O)[C@H](O)[C@H]2O)cc1` (some centres not stated), the “activity change, negative = cytotoxicity” value was 2.83% (inactive).

As for `C[C@@H]1CC[C@]2(C(=O)O)CC[C@]3(C)C(=CCC4[C@@]5(C)C[C@@H](O)[C@@H](O)C(C)(C)C5CC[C@]43C)C2[C@]1(C)O` (some centres not stated), the “outcome” value was “inactive [at 17.3 µM]”.

For `CCOc1nc2c(N)ncnc2n1CC`, the call was inactive.

With `C[C@@H](NC(=O)c1cc(C(=O)N[C@@H](Cc2ccccc2)[C@H](O)CNC2CC2)cc(N(C)S(C)(=O)=O)c1)c1ccccc1`, the “activity change, negative = cytotoxicity” value is 5.37% (inactive).

As to `CC(=O)OCC(Cc1ccccc1)NC(=O)C(Cc1ccccc1)NC(=O)c1ccccc1` (configuration not stated), the “outcome” value was “inactive [at 17.3 µM]”.

With `O=C(O)CC1CCC(c2ccc(NC(=O)c3nnc(Nc4ccc(F)c(F)c4)o3)cc2)CC1` (configuration not stated), the compound was called inactive.

On to `CC1(C)CC[C@]2(C(=O)O)CC[C@]3(C)C(=CCC4[C@@]5(C)CC[C@H](O)C(C)(C)C5CC[C@]43C)C2C1` (some centres not stated), for which the “activity change, negative = cytotoxicity” value is -1.94% [at 17.3 µM] (inactive).

Consider `Fc1ccccc1-c1nc2ccn(Cc3ccc(-c4ccc(C(F)(F)F)cc4C(F)(F)F)nn3)cc-2n1`, for which the “activity change, negative = cytotoxicity” value was 4.25% (inactive).

For `CC1=C2C(=O)C=C(CO[C@@H]3O[C@H](CO)[C@@H](O)[C@H](O)[C@H]3O)[C@@H]2[C@H]2OC(=O)[C@H](C)[C@@H]2CC1`, the “activity change, negative = cytotoxicity” value is 4.62% [at 17.3 µM] (inactive).

As to `C[C@@H]1O[C@@H](O[C@H]2[C@H](OC(=O)[C@]34CCC(C)(C)C[C@H]3C3=CCC5[C@@]6(C)C[C@@H](O)[C@@H](O)[C@@](C)(CO)C6[C@H](O)C[C@@]5(C)[C@]3(C)CC4)OC[C@H](O)[C@@H]2O)[C@H](O)[C@H](O)[C@H]1O[C@@H]1OC[C@@H](O)[C@H](O[C@H]2O[C@H](C)[C@@H](O)[C@H](O)[C@@H]2O)[C@H]1O` (some centres not stated), the activity change, negative = cytotoxicity was 2.85% [at 9.29 µM] (inactive).

The values are drawn from PubChem BioAssay (NCATS).
